Out of some 310,000 compounds screened, about 14,000 (4.5%) showed an effect of 50% or more. The effect is printed as a negative number. Many of the other results were omitted from the sample, so strong results are more common in it than they were.

We go through 56 compounds from article PMC4336329 (PLoS ONE, 2015).
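Also: peak tail current of the secondary pulse compared with the same well before compound.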

Chain of human ether-à-go-go-related gene (hERG) potassium channel (Q12809 whole entry, looked up): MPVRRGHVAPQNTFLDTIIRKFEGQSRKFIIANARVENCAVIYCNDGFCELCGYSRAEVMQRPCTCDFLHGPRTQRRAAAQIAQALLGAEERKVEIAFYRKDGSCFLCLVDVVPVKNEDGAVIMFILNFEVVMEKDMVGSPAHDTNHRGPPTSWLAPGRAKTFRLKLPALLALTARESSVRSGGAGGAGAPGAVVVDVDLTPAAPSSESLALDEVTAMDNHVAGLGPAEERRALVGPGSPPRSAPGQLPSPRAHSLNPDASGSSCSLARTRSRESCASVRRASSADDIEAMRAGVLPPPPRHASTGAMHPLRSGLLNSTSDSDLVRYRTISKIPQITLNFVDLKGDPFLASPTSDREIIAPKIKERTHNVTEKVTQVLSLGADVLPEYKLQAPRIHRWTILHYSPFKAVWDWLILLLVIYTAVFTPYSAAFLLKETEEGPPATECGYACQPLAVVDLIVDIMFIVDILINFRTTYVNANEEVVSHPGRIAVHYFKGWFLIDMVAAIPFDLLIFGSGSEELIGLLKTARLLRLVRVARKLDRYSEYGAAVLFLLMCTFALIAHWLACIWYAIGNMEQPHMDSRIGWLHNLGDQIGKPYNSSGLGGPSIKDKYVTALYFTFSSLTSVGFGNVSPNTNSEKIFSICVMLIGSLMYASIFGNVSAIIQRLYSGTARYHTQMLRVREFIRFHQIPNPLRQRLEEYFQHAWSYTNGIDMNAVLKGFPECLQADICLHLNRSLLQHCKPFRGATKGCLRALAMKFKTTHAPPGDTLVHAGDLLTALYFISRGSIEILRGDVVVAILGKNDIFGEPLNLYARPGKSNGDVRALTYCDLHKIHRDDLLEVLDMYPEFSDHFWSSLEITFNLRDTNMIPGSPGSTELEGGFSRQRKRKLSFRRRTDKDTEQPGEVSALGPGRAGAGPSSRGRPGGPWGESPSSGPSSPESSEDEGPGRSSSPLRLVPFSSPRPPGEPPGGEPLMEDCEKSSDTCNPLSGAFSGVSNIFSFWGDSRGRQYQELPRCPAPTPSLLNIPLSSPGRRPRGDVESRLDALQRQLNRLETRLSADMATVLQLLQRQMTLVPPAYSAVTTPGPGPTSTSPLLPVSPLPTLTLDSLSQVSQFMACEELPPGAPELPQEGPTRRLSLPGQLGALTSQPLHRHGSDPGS

The experiment has as its target human ether-à-go-go-related gene (hERG) potassium channel (human, UniProt Q12809). Description: primary screen, population patch clamp on CHO cells stably expressing hERG; higher = less effect of the substance.
For the compound `COC(=O)[C@@]1(Cc2ccc(F)cc2)[C@H]2c3cc(C(=O)N4CCCC4)n(CCc4ccc(O)c(O)c4)c3C[C@H]2CN1C(=O)c1ccccc1`, the “hERG current change (%, negative = inhibition) at 10uM” value is recorded as -15.5%.
The value for `O=C1CC2(CCCCC2)Oc2ccc(OCC(=O)N3CCOCC3)cc21` was 3.3%; that for `O=C(O)c1ccccc1NS(=O)(=O)c1cccc2nsnc12` was 18.3%; that for `COc1ccc(S(=O)(=O)NCc2cccnc2)cc1C` was 17.1%.
The value for `CCCCCCN1CC(=O)N2[C@@H](Cc3c([nH]c4ccccc34)C2(C)C)C1=O` was 13.9%; that for `CC(C)Oc1ccc(S(=O)(=O)N2CCCCC2)cc1NC(=O)CN1C(=O)NC2(CCCC2)C1=O` was -2.87%; that for `Cn1c(=O)n(C)c2cc(N3CCCCC3)c(NC(=O)c3cccc(Cl)c3)cc21` was 14.8%.
In the case of `O=C(c1ccc(F)c(S(=O)(=O)N2CCOCC2)c1)N1CCN(c2ccc(F)cc2)CC1` it was -60.5%.
For `Cc1ccc(NC(=O)c2c(-c3ccccc3Cl)noc2C)nc1`, the “hERG current change (%, negative = inhibition) at 10uM” value stood at 1.56%.
The value for `CC(C)CN(CC(C)C)c1ccc(C=C2C(=O)NC(=S)NC2=O)cc1[N+](=O)[O-]` was 9.99%; that for `Cc1cccc2cc(CN(Cc3ccccc3)C(=S)NCCCN(C)C)c(=O)[nH]c12` was -38%; that for `CN(C)CCCn1c(SCC(=O)N2CC(=O)Nc3ccccc32)nc2ccccc2c1=O` was -17.6%.
In the case of `CCCCC(=O)Nc1nc(C)c(-c2csc(Nc3cc(OC)ccc3OC)n2)s1` it was 5.95%; in that of `CC1CCCCN1C(=O)CCc1nnc(Cc2c[nH]c3ccccc23)o1` (centres unmarked), 4.94%.
The value for `O=S(=O)(Nc1cccc(-n2cnnn2)c1)c1cccc(Cl)c1` was 16.2%.
For the compound `CC(Sc1nnc(Cc2cccs2)n1C1CCCCC1)C(=O)NCc1ccco1` (centres unmarked), the “hERG current change (%, negative = inhibition) at 10uM” value is on record as -5.59%.
As for `OCCC1CN(C2CCN(c3ccccc3)CC2)CCN1Cc1ccc(F)c(F)c1` (centres unmarked), the “hERG current change (%, negative = inhibition) at 10uM” value is on record as -71.2%.
As to `O=C(O)c1ccc(NC(=O)C2CCCCC2)cc1`, the “hERG current change (%, negative = inhibition) at 10uM” value is listed as -7.8%.
In the case of `CC(C)c1ccc(N=c2c([N+](=O)[O-])nn(-c3ccc4c(c3)OCCO4)n2O)cc1` it was 1.98%.
The value for `COc1ccc(C(=O)N(CCc2ccccc2)Cc2cccs2)c(OC)c1` was -15.9%; that for `CNC(=S)NNC(=O)c1cccn(Cc2cccc(C(F)(F)F)c2)c1=O` was 22.2%.
The value for `CN1CCN(c2ccc(S(=O)(=O)N3CCCCC3)cc2NC(=O)c2cccc([N+](=O)[O-])c2)CC1` was -65.8%.
In the case of `CCC(=O)c1ccc(N2CCCCCC2)c(F)c1`, the “hERG current change (%, negative = inhibition) at 10uM” value stood at 4.04%.
`OCC1CCN(Cc2cn(Cc3ccccc3)nc2-c2cc3ccccc3o2)CC1`: the “hERG current change (%, negative = inhibition) at 10uM” value is listed as -67%.
Consider `Cc1cccc(NC(=O)c2cccc(NC(=O)Cc3cccs3)c2)c1`, for which the “hERG current change (%, negative = inhibition) at 10uM” value is 4.72%.
For the compound `COc1ccccc1N(C(=O)c1snc(C(N)=O)c1N)C(C(=O)NC1CCCC1)c1ccco1` (centres unmarked), the “hERG current change (%, negative = inhibition) at 10uM” value is on record as -35.4%.
In the case of `C=CCc1cc(Cl)ccc1OCCOCCN(C)C.O=C(O)C(=O)O` it was -51.5%; in that of `O=C(COc1ccc(Br)cc1Cl)NC1CCCCC1`, 9.84%.
For the compound `Cc1ccc2oc(C(=O)N3CCN(Cc4nccn4C)CC3)c(C)c2c1`, the “hERG current change (%, negative = inhibition) at 10uM” value is recorded as -41.3%.
The value for `COc1cc(CN(CCN(C)C)Cc2ccccc2)ccc1OCc1ccccc1.O=C(O)C(=O)O` was -31%.
As to `C(=C\c1ccccn1)/c1ccccn1`, the “hERG current change (%, negative = inhibition) at 10uM” value is recorded as 24.4%.
The value for `COc1cc(CN2CCc3c([nH]c4ccccc34)C2)cc(OC)c1` was -55.7%; that for `CCc1ccc2[nH]c(=O)c(CN(Cc3ccco3)C(=S)NCC3CCCO3)cc2c1` (centres unmarked) was -19%.
In the case of `O=S(=O)(Nc1nc(-c2ccccc2)cs1)c1cc(Cl)ccc1Cl` it was 18.3%; in that of `CCOc1ccc2ncc(S(=O)(=O)c3ccccc3)c(N3CCN(c4ccccc4)CC3)c2c1`, -2.21%.
The value for `CCOC(=O)C1CCCN(Cc2nc(N)nc(Nc3ccccc3)n2)C1` (centres unmarked) was -71.2%.
As for `O=S(=O)(c1ccc(F)cc1)N1CCC2(CC1)OCCN2S(=O)(=O)c1cccs1`, the “hERG current change (%, negative = inhibition) at 10uM” value is on record as -10.9%.
`COC(=O)Cn1cnc2scc(-c3ccc(C)cc3)c2c1=O`: the “hERG current change (%, negative = inhibition) at 10uM” value is given as 7.31%.
In the case of `CCOC(=O)Cn1cnc2c(C#N)c3n(c2c1=O)CCCCC3`, the “hERG current change (%, negative = inhibition) at 10uM” value is recorded as -9.52%.
Consider `COc1cccc(NC(=O)CSc2nnc(-c3ccco3)c(-c3ccco3)n2)c1`, for which the “hERG current change (%, negative = inhibition) at 10uM” value is reported as -59.6%.
The value for `CN(Cc1c(C(=O)N2CCc3ccccc3C2)nc2ccc(Cl)cn12)C(C1CC1)C1CC1` was -45.9%; that for `CCN1CCN(CCCNC(=O)c2csc3c2CCCCC3)CC1` was -7.21%.
Turning to `COc1ccc(N2CCN(C(C)C(=O)N3CC(C)OC(C)C3)CC2)cc1.O=C(O)C(=O)O` (centres unmarked), the “hERG current change (%, negative = inhibition) at 10uM” value was 18%.
In the case of `Cc1nc2nc(C)c(CCC(=O)N3CCc4ccccc43)c(C)n2n1` it was -63.5%.
The value for `O=C(NCCN1C(=O)S/C(=C\c2cccnc2)C1=O)c1cc(S(=O)(=O)N2CCOCC2)ccc1F` was -59%; that for `CC(=O)Nc1ccc(NC(=O)Nc2ccccc2)cc1` was 10.5%; that for `CC(=O)OC1COC(n2c(O)c(N=NC(N)=S)c3ccccc32)C(OC(C)=O)C1OC(C)=O` (centres unmarked) was 15.8%.
Regarding `CC(NCCO)C(=O)C12CC3CC(CC(C3)C1)C2.Cl` (centres unmarked), the “hERG current change (%, negative = inhibition) at 10uM” value was 13.1%.
Take `Cc1c(C)n(-c2ccccc2)c2ncnc(NCCN(C)C)c12`: the “hERG current change (%, negative = inhibition) at 10uM” value is given as -4.04%.
Turning to `Cn1nc(C(=O)N2CCN(c3cccc(Cl)c3)CC2)c2c1-c1ccccc1S(=O)(=O)C2`, the “hERG current change (%, negative = inhibition) at 10uM” value was -53.4%.
Consider `Cc1c(CN2CCC(n3nccc3NC(=O)C3CCOC3)CC2)[nH]c2ccccc12` (centres unmarked), for which the “hERG current change (%, negative = inhibition) at 10uM” value is on record as -30.6%.
The value for `CC(NC(=O)CN(C)S(=O)(=O)c1ccc(F)cc1)C1CC2CCC1C2` (centres unmarked) was -2.34%; that for `COc1ccc(-c2nnc(C3CCN(S(=O)(=O)c4ccccc4)CC3)o2)cc1` was -47.4%.
For `Cc1nc2c(C(=O)N3CCN(c4ccccn4)CC3)cnn2c(C)c1Cc1cccc(Cl)c1`, the “hERG current change (%, negative = inhibition) at 10uM” value was -43.4%.
In the case of `COc1ccccc1/C=C/CN1CCCC(CCC(=O)NCc2ccccc2F)C1` (centres unmarked) it was -65.7%.
The value for `Cc1ccc(-c2nnc(-c3cc(C)on3)o2)cc1` was 19.6%.
